Data: PubChem BioAssay (NCI)
Where “and” joins values, the source holds several entries; their conditions need not be identical. Equal entries are not always repeated. The panel holds about 83,000 compounds, 20% with a hit somewhere; the sample as a whole holds those more often.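 96-well plates, one dose, 48 hours. Percent growth reported; active if below 10.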 Calls of active or inactive are those of the source.

How the values were obtained:
Test in all cases: NCI-60 one-dose screen, 48 h (100 = growth as untreated, 0 = no growth, -100 = all killed)
Details in all cases: 10 µM unless noted
[1] = system: NCI-H23 lung
[2] = system: NCI-H226 lung
[3] = system: NCI-H322M lung
[4] = system: HOP-62 NSCLC
[5] = system: NCI-H460 lung
[6] = system: HOP-92 NSCLC
[7] = system: NCI-H522 lung
[8] = system: A549/ATCC NSCLC
[9] = system: 786-0 renal
[10] = system: COLO 205 colon
[11] = system: DU-145 prostate
[12] = system: K-562 leukemia
[13] = system: MALME-3M melanoma
[14] = system: MDA-MB-231 breast
[15] = system: RXF 393 renal
[16] = system: SF-268 CNS
[17] = system: SF-295 CNS
[18] = system: SF-539 CNS
[19] = system: UACC-257 melanoma
[20] = system: M14 melanoma

Measured: growth

COC(=O)/C=C1/SC(=Nc2ccc([N+](=O)[O-])cc2)N(CCc2c[nH]c3ccccc23)C1=O
inactive: [1] 72.7% | [2] 98.7% | [3] 98.4% | [4] 96.7% | [5] 92.2% | [6] 73.2% | [7] 53.6% | [8] 90.8% | [9] 68% | [10] 84.6% | [11] 66.8% | [12] 25.8% | [13] 86.5% | [14] 72.1% | [15] 70.4% | [16] 75.7% | [17] 84.2% | [18] 79.6% | [19] 71.6% | [20] 52%

c1ccc(-c2cc(-c3cc(-c4ccccc4)on3)no2)cc1
active: [11] 9.62%
inactive: [1] 74.9% | [2] 98.8% | [3] 89.9% | [4] 107% | [5] 45% | [6] 86.1% | [7] 62.2% | [8] 78.9% | [9] 106% | [10] 94.2% | [12] 77.7% | [13] 114% | [14] 105% | [15] 74.8% | [16] 90.1% | [17] 82.2% | [18] 91.3% | [19] 79.6% | [20] 109%

CCN(CC)/C([O-])=c1\cccc\c1=C1\N=C(c2ccccc2)N=C1[n+]1ccc(-c2ccccc2)cc1
inactive: [1] 103% | [2] 94.4% | [3] 100% | [4] 97.1% | [5] 103% | [6] 86.7% | [7] 21% | [8] 97.9% | [9] 94.2% | [10] 108% | [11] 102% | [12] 96.7% | [13] 92.7% | [14] 100% | [15] 104% | [16] 102% | [17] 100% | [18] 89.1% | [19] 92.9% | [20] 89.6%

CC/C(=C(/c1ccc(Cl)cc1)c1ccc(OCCN2CCOCC2)cc1)c1ccccc1
inactive: [1] 87.5% | [2] 108% | [3] 104% | [4] 106% | [5] 96.1% | [6] 98.4% | [7] 88.6% | [8] 89.9% | [9] 103% | [10] 99.8% | [11] 98.4% | [12] 63.7% | [13] 104% | [14] 95.5% | [15] 107% | [16] 90.5% | [17] 97.1% | [18] 104% | [19] 98.8% | [20] 99.5%

Nc1n[nH]c2cccc(C#Cc3cccc(C(=O)Nc4ccc(CN5CCOCC5)c(C(F)(F)F)c4)c3)c12
inactive: [1] 33.6% | [2] 36.5% | [3] 72.2% | [4] 52.1% | [5] 44.5% | [6] 35.5% | [7] 41.9% | [8] 43.4% | [10] 13.1% | [11] 69.5% | [14] 28.8% | [16] 55% | [19] 40.1%
active: [9] 8.57% | [12] 4.19% | [13] -3.92% | [15] -4.45% | [17] 2.26% | [18] -54.5% | [20] 5.11%

Cc1nnc(NS(=O)(=O)c2ccc(N=Nc3ccc(N)nc3N)cc2)s1
inactive: [1] 100% and 110% | [2] 111% and 110% | [3] 114% and 92.8% | [4] 113% | [5] 110% and 112% | [6] 95.5% | [7] 96.7% | [8] 97.1% and 112% | [9] 102% and 99.8% | [10] 110% | [11] 118% and 105% | [12] 105% | [13] 110% | [14] 95.7% and 112% | [15] 134% and 136% | [16] 115% and 106% | [17] 127% and 102% | [18] 110% and 103% | [19] 105% and 117% | [20] 101% and 108%

CC1(C)C(N)=Nc2cc(OCCCN3Cc4ccc(OCCc5cn(CC(=O)N6CCC(CCN7CCCC7)CC6)nn5)cc4C3)c(OCC3CC3)cc21
inactive: [1] 98.2% | [2] 108% | [3] 102% | [4] 95.4% | [5] 105% | [6] 81.3% | [7] 101% | [8] 100% | [9] 99.6% | [10] 108% | [11] 111% | [12] 88% | [13] 106% | [14] 112% | [15] 113% | [16] 86% | [17] 100% | [18] 97% | [19] 112% | [20] 108%
